Records with an inconclusive call do not appear. Where a structure was tested more than once in an assay, its records may differ in their call. Active and inactive are the calls of the source. Rule for the calls, unless noted: active = hit-call score of the fitted dose curve at least 0.9, where 1 is the maximum; inactive = score below 0.9.
Columns and labels:
[1] = APR_HepG2_CellCycleArrest_1hr: Apredica 1-hour HepG2 Assay for Cell Cycle Arrest (AID 2282666); conditions: high-content imaging, actives raise or lower the signal
Summary of the method: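 HepG2 cells exposed for 1 h to 0.39–200 uM compound (0.5% DMSO). Fixed, Hoechst-stained nuclei imaged by ArrayScan; DNA content quantified by Cell Cycle analysis; bidirectional fit against DMSO.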

[2] = ACEA_ER_80hr: ACEA Biosciences xCELLigence Real-Time Cell Analysis on Estrogen Receptor Agonism for Proliferation (AID 2282667; active = hit-call score of the fitted dose curve at least 0.9, where 1 is the maximum); conditions: T47D proliferation, impedance (xCELLigence), 80 h
Summary of the method: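 Real-time impedance growth kinetics of human T-47D breast cells read 80 h after dosing, gain-of-signal fitted relative to DMSO. Compounds: 1:4 serial series, top final concentration 100 uM, n = 2.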

[3] = APR_HepG2_NuclearSize_1hr: Apredica 1-hour HepG2 Assay for Nuclear Size (AID 2282670); conditions: high-content imaging, actives raise or lower the signal
Summary of the method: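 HepG2 cells dosed 1 hr with 0.39–200 uM compound (0.5% DMSO), formaldehyde-fixed, Hoechst 33342-stained and imaged at 20x; nuclear diameter from nuclear stain, fitted bidirectionally against DMSO.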

[4] = APR_HepG2_MitoticArrest_1hr: Apredica 1-hour HepG2 Assay for Mitotic Arrest (AID 2282672); conditions: high-content imaging, actives raise or lower the signal
Summary of the method: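 HepG2 cells exposed 1 hr to compounds at 0.39–200 uM (0.5% v/v DMSO final), then fixed in 3.7% formaldehyde and immunostained for phospho-histone H3 with Hoechst 33342. Mitotic arrest scored by automated fluorescence imaging, fitted bidirectionally versus DMSO.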

[5] = APR_HepG2_MitoMass_1hr: Apredica 1-hour HepG2 Assay for Mitochondrial Mass (AID 2282674); conditions: high-content imaging, actives raise or lower the signal
Summary of the method: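 HepG2 cells dosed 1 hr with 0.39-200 uM compound (0.5% DMSO), duplicate wells. Mitochondria stained with 250 nM MitoTracker Red CMXRos for 30 min before formaldehyde fixation, imaged at 20x by ArrayScan; bidirectional fit versus DMSO.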

[6] = APR_HepG2_StressKinase_1hr: Apredica 1-hour HepG2 Assay for Stress Kinase (AID 2282906); conditions: HepG2 stress kinase (phospho-c-Jun) imaging, actives raise or lower the signal
Summary of the method: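 HepG2 cells dosed 0.39-200 uM (0.5% DMSO) for 1 h, then formaldehyde-fixed. Stress kinase read by phospho-c-Jun immunofluorescence using high-content imaging; bidirectional fit vs DMSO.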

[7] = APR_HepG2_NuclearSize_24hr: Apredica 24-hour HepG2 Assay for Nuclear Size (AID 2282907); conditions: high-content imaging, actives raise or lower the signal
Summary of the method: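 Compounds in DMSO (final 0.5%) were added to human HepG2 hepatoma cells at ten concentrations up to 200 uM for 24 hr. Fixed nuclei were stained with Hoechst 33342, and nuclear diameter was quantified from automated images.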

[8] = APR_HepG2_MicrotubuleCSK_24hr: Apredica 24-hour HepG2 Assay for Microtubule CSK Stabilty (AID 2282909); conditions: HepG2 microtubule cytoskeleton imaging, actives raise or lower the signal
Summary of the method: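 Steps: dose HepG2 for 24 h (0.39–200 uM, 0.5% DMSO); fix 30 min in 3.7% formaldehyde at room temperature; permeabilize; stain alpha-tubulin 60 min; image microtubule cytoskeleton at 20x. Signal change fitted in both directions relative to DMSO.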

[9] = APR_HepG2_MitoticArrest_24hr: Apredica 24-hour HepG2 Assay for Mitotic Arrest (AID 2282910); conditions: high-content imaging, actives raise or lower the signal
Summary of the method: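 HepG2 human liver cells were exposed to compounds at 0.39–200 uM (10 concentrations, duplicate) in 0.5% v/v DMSO for 24 hr, then fixed and immunostained for phospho-histone H3 with Hoechst 33342. Mitotic arrest came from HCS fluorescent imaging, fitted bidirectionally against DMSO.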

[10] = APR_HepG2_MitoMembPot_24hr: Apredica 24-hour HepG2 Assay for Mitochondrial Membrane Potential (AID 2282911); conditions: imaging, actives raise or lower the signal
Summary of the method: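 Mitochondrial membrane potential imaged via MitoTracker Red CMXRos (250 nM, 30 min pre-fixation) in fixed HepG2 cells with Hoechst nuclear identification. Ten concentrations 0.39–200 uM, 24 h treatment, 0.5% DMSO; CCCP as positive control.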

[11] = APR_HepG2_MitoMass_24hr: Apredica 24-hour HepG2 Assay for Mitochondrial Mass (AID 2282912); conditions: high-content imaging, actives raise or lower the signal
Summary of the method: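 The liver line HepG2 was dosed in duplicate across a 0.39–200 uM series, with final DMSO held at 0.5% v/v, and harvested at 24 hr. High-content imaging measured mitochondrial dye staining.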

[12] = APR_HepG2_CellCycleArrest_72hr: Apredica 72-hour HepG2 Assay for Cell Cycle Arrest (AID 2282914); conditions: high-content imaging, actives raise or lower the signal
Summary of the method: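 Read-out: nuclear DNA content from Hoechst 33342 high-content imaging (20x, six fields/well) after 3.7% formaldehyde fixation, fitted bidirectionally against DMSO. Treatment was 72 h in HepG2, ten concentrations 0.39–200 uM, duplicate, 0.5% DMSO.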

[13] = APR_HepG2_MicrotubuleCSK_1hr: Apredica 1-hour HepG2 Assay for Microtubule CSK Stabilty (AID 2282669); conditions: HepG2 microtubule cytoskeleton imaging, actives raise or lower the signal
Summary of the method: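 HepG2 cells exposed 1 h to 0.39–200 uM compound (0.5% DMSO, duplicates), then formaldehyde-fixed, permeabilized and immunostained for alpha-tubulin with Hoechst nuclei. Imaged by ArrayScan high-content analysis; bidirectional fit versus DMSO.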

[14] = APR_HepG2_p53Act_1hr: Apredica 1-hour HepG2 Assay for p53 Activation (AID 2282671); conditions: high-content imaging, actives raise or lower the signal
Summary of the method: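 HepG2 cells treated 1 h with compound at 0.39–200 uM (10 concentrations, duplicate) in 0.5% DMSO. Formaldehyde-fixed, permeabilised cells immunostained for p53 with Hoechst 33342; high-content imaging, bidirectional fit versus DMSO.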

[15] = APR_HepG2_P-H2AX_1hr: Apredica 1-hour HepG2 Assay for H2AX Phosphorylation (AID 2282673); conditions: high-content imaging, actives raise or lower the signal
Summary of the method: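 HepG2 dosed 1 hr at 0.39-200 uM (0.5% DMSO final), duplicate. Fixed in 3.7% formaldehyde, Triton permeabilized, immunostained for phospho-histone H2A.x (1:200) with Hoechst 33342; ArrayScan 20x imaging, bidirectional fit vs DMSO.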

[16] = APR_HepG2_p53Act_24hr: Apredica 24-hour HepG2 Assay for p53 Activation (AID 2282913); conditions: high-content imaging, actives raise or lower the signal;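 note: p53 protein immunofluorescence averaged per cell in HepG2 with Hoechst nuclei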
Summary of the method: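 Fluorescence imaging of formaldehyde-fixed HepG2 cells labelled for p53 and with Hoechst, 24 h after dosing (0.39–200 uM, duplicate wells, 0.5% v/v DMSO). Signal fitted in both directions relative to DMSO.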

[17] = APR_HepG2_CellLoss_1hr: Apredica 1-hour HepG2 Assay for Cell Loss (AID 2282668); conditions: high-content imaging;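 note: curves fitted both ways against DMSO so gain or loss of cells counts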
Summary of the method: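 HepG2 cells were treated for 1 h with compound at 0.39–200 uM, in duplicate, in 0.5% DMSO. After formaldehyde fixation, Hoechst 33342-stained nuclei were imaged on an ArrayScan to count cells. Data were fitted bidirectionally versus DMSO.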

[18] = APR_HepG2_CellCycleArrest_24hr: Apredica 24-hour HepG2 Assay for Cell Cycle Arrest (AID 2282905); conditions: imaging, actives raise or lower the signal;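 note: cell cycle arrest scored as ratio of 2N to 4N nuclear DNA content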
Summary of the method: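 Cell cycle arrest is scored from nuclear DNA content measured by high-content imaging of Hoechst 33342-stained HepG2 cells following 24-hour treatment at ten concentrations up to 200 uM, with DMSO as baseline.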

[19] = APR_HepG2_MitoMembPot_1hr: Apredica 1-hour HepG2 Assay for Mitochondrial Membrane Potential (AID 2282675); conditions: imaging, actives raise or lower the signal
Summary of the method: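 HepG2 cells dosed 1 hour with 0.39–200 uM compound in duplicate, 0.5% DMSO final. MitoTracker Red CMXRos (250 nM, 30 min) loaded before formaldehyde fixation; fluorescence quantified by high-content imaging, bidirectional fitting versus DMSO.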

[20] = APR_HepG2_CellLoss_24hr: Apredica 24-hour HepG2 Assay for Cell Loss (AID 2282908); conditions: high-content imaging;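 for AC50: fit in both directions so a hit may be cell loss or gain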
Summary of the method: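 Cell number is quantified by fluorescence imaging of Hoechst 33342-stained nuclei following dosing at 0.39–200 uM in 0.5% DMSO. Curves are fitted in both directions from the DMSO baseline.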

Measured: AC50

C#CCN1C(=O)COc2cc(F)c(N3C(=O)C4=C(CCCC4)C3=O)cc21
not listed: [13] | [14] | [15] | [16] | [17] | [18] | [19] | [20]
inactive: all other assays above

CC1(C)C(C=C(Cl)Cl)C1C(=O)OC(C#N)c1ccc(F)c(Oc2ccccc2)c1 (centres undefined)
not listed: [2] | [6] | [17] | [18] | [19] | [20]
inactive: all other assays above

CC[C@H](C)[C@H]1O[C@]2(C=C[C@@H]1C)C[C@@H]1C[C@@H](C/C=C(\C)[C@@H](O[C@H]3C[C@H](OC)[C@@H](O[C@H]4C[C@H](OC)[C@@H](O)[C@H](C)O4)[C@H](C)O3)[C@@H](C)/C=C/C=C3\CO[C@@H]4[C@H](O)C(C)=C[C@@H](C(=O)O1)[C@]34O)O2 (tested in a mixture with another compound)
active: [4] 12.6 µM | [5] 26.8 µM | [18] 12.7 µM | [8] 120 µM | [9] 111 µM | [11] 114 µM | [12] 21.6 µM
inactive: [1] | [17] | [3] | [7] | [10] | [16]

CNC(=O)Oc1ccccc1OC(C)C
not listed: [2] | [6] | [13] | [14] | [15] | [20]
inactive: all other assays above

CNC(=O)/C=C(\C)OP(=O)(OC)OC
not listed: [6] | [13] | [14] | [15] | [16] | [18] | [19] | [20]
inactive: all other assays above

ClC1C(Cl)C(Cl)C(Cl)C(Cl)C1Cl (centres undefined)
inactive: [1] | [17] | [3] | [4] | [5] | [18] | [6] | [7] | [8] | [9] | [10] | [11] | [16] | [12]
active: [12] 141 µM

CCc1ccc(C(=O)NN(C(=O)c2cc(C)cc(C)c2)C(C)(C)C)cc1
not listed: [2] | [13] | [14] | [20]
inactive: all other assays above

CCOc1nc(NC)nc(NC(=O)NS(=O)(=O)c2ccccc2C(=O)OC)n1
not listed: [2] | [6] | [14] | [15] | [19]
inactive: all other assays above

CCCN(CCC)c1c([N+](=O)[O-])cc(C(F)(F)F)cc1[N+](=O)[O-]
inactive: [1] | [2] | [3] | [4] | [5] | [7] | [8] | [9] | [11] | [12]
active: [10] 118 µM

O=[N+]([O-])/N=C1\NCCN1Cc1ccc(Cl)nc1
not listed: [6] | [13] | [14] | [15] | [16] | [18] | [19] | [20]
inactive: all other assays above

CC(C)N(C(=O)COc1nnc(C(F)(F)F)s1)c1ccc(F)cc1
active: [20] 115 µM | [8] 99.5 µM
not listed: [2] | [6] | [14] | [15] | [18] | [19]
inactive: all other assays above

N#CN
inactive: [1] | [2] | [3] | [4] | [5] | [7] | [8] | [9] | [10] | [11] | [12]

OCCOc1ccccc1
not listed: [2] | [14] | [17] | [18] | [19]
inactive: all other assays above

Reference: PubChem BioAssay (EPA / NIEHS)
